# Laboratory results published in PubChem BioAssay AID588579 (National Center for Advancing Translational Sciences (NCATS), 2011).
# Several values for one entry are separate records, joined by “and”; a condition that tells them apart may be missing. Identical values can stand only once. The campaign covered roughly 400,000 compounds. About 2,200 (0.55%) were called active. Inconclusive results (about 1%) are left out. What follows is part of a selection rich in actives, with near analogues and random picks from the rest. Entries that show only a call come without a potency. A number with no mark means an inactive call. The call rests on the fitted dose curve; in most records, active means well fitted inhibition curve with a large enough effect; inconclusive means small, poorly fitted or top-dose-only effect, or another doubt; inactive means no such curve, though single readings can be large or run the other way. Positions of bridges follow the written chain, without caps; N, C: chain ends. Residues, ends and D or L forms follow the SMILES beside them.
# Target: DNA polymerase kappa (Homo sapiens) (UniProt Q9UBT6)
# Sequence (Q9UBT6 whole entry, looked up): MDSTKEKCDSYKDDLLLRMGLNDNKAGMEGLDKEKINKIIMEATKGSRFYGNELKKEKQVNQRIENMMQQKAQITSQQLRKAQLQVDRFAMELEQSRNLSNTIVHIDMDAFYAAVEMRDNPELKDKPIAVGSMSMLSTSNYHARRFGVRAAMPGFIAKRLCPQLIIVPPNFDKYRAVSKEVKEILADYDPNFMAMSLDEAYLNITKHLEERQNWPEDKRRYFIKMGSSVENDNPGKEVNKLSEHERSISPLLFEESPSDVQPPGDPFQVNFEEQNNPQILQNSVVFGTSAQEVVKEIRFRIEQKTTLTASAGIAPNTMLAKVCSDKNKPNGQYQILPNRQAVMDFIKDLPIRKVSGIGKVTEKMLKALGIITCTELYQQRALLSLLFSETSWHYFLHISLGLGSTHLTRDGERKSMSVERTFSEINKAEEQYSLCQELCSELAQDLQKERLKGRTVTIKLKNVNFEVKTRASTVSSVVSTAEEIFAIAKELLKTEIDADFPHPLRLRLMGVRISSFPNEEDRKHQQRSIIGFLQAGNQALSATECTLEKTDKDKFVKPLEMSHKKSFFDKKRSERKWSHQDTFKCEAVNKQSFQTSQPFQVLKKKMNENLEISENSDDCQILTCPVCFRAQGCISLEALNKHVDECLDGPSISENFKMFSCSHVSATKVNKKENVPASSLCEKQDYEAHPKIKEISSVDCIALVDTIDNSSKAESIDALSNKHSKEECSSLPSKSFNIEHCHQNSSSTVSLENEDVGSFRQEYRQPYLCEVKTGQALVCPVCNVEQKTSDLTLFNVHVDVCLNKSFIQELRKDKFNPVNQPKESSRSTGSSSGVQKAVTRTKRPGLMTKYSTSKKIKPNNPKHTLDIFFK
# Test: qHTS for Inhibitors of Polymerase Kappa
# Conditions: purified Pol kappa, fluorescent DNA synthesis assay, 10 min; series mostly up to 107 µM
# Summary of the method: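 50 nM final substrate added after 15 min RT preincubation of 10 nM Pol kappa with compound; fluorescence read at 0 and 10 min.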
# Potency means the concentration at half of the fitted maximal effect.
Compound,Potency,"activity, negative = inhibition"
COc1ccccc1CNc1ncnc2ccc(-c3ccc4c(c3)OCO4)cc12,inactive,
COc1c2c(cc3occ(-c4ccc5c(c4)OCO5)c(=O)c13)OC(C)(C)C=C2,inactive,
Cc1ccc(C(=O)N/C(=C\c2ccco2)C(=O)NC2CCS(=O)(=O)C2)cc1 (configuration not stated),inactive,
CC(=O)c1sc2nc(SCC(=O)N3CCCCC3)[nH]c(=O)c2c1C,79.4 µM (active),
O=C(Nc1ccccc1)c1ccccc1OCc1ccccc1,inactive,
Cc1cc[n+](C2CCCCC2)cc1,inactive,
COc1ccccc1CNc1ccnc(-c2c(C)noc2C)n1,inactive,
C[C@@H](O)[C@@H]1NC(=O)[C@H](CCCCN)NC(=O)[C@H](Cc2c[nH]c3ccccc23)NC(=O)[C@H](Cc2ccccc2)NC(=O)[C@H](Cc2ccccc2)NC(=O)[C@H](CC(N)=O)NC(=O)[C@H](CCCCN)NC(=O)[C@@H](NC(=O)[C@@H]2CCCN2)CSSC[C@@H](C(=O)N[C@@H](CCCCN)C(=O)O)NC(=O)[C@H](CO)NC(=O)[C@H](CO)NC(=O)[C@H](Cc2ccccc2)NC1=O (H-PCKNFFWKTFSSCK-OH; disulfide 2-13),inactive,
COCCn1c(=O)c(CCc2ccccc2)nc2cnc(N3CCNCC3)nc21,inactive,
O=C(c1ccco1)N1CCC2(CC1)CCN(c1ncccn1)CC2,inactive,
CC1(C)OC2CO[C@]3(COS(N)(=O)=O)OC(C)(C)OC3C2O1 (some centres not stated),inactive,
Cc1noc2ncnc(NCc3ccccc3Cl)c12,inactive,
Brc1cccc[n+]1Cc1cccc(C[n+]2ccccc2Br)c1,inactive,
O=c1nc2s/c(=C\c3ccco3)c(=O)n2nc1Cc1ccccc1,31.6 µM (active),
COc1ccccc1Nc1cc(C(=O)NCCCN(C)C2CCCCC2)c2ccccc2n1,inactive,
CC1(C)C=Cc2c(ccc(C(=O)/C=C/c3ccccc3)c2O)O1,inactive,
COCOc1cc(O)c(C(=O)/C=C/c2ccc(OCOC)c(OCOC)c2)c(OCOC)c1,inactive,
CC(C)(C)C1CCC(NC(=O)c2cnn3c2NC(=C2CC2)C=C3C(F)F)CC1 (configuration not stated),inactive,
Cc1cc(C)c2nc(-c3cccnc3)cc(C(=O)Nc3ccc(S(=O)(=O)Nc4onc(C)c4C)cc3)c2c1,inactive,
CCOC(=O)CSC1=Nc2ccccc2C2=NC(CCC(=O)NCc3ccc(F)cc3)C(=O)N12 (configuration not stated),inactive,
CCCCCCCC/C=C\CCCCCCCC(=O)OC[C@H](CO)OC(C)=O,,0.528% [at 19.4 µM]
C=C1C(=CC=C2CCC[C@@]3(C)[C@@H]2CC[C@H]3[C@H](C)CCCC(C)C)C[C@@H](O)C[C@@H]1O,,-13.8% [at 19.4 µM]
O=C(c1cc2cc(Br)cc(Br)c2oc1=O)N1CCOCC1,inactive,
O=c1/c(=C/c2ccc(CNS(=O)(=O)c3ccccc3)o2)sc2n1CCN=2,inactive,
CC1(C)CC(=O)c2cc(C(=O)NCc3ccccc3)c(=O)[nH]c2C1,inactive,
CCNc1ncc2nc(CCc3ccccc3)c(=O)n(-c3ccc(OC)cc3)c2n1,inactive,

Compound,Potency,"activity, negative = inhibition"
O=C(O)c1ccc(NS(=O)(=O)c2ccc3c(c2)C(=O)c2cc(S(=O)(=O)Nc4ccc(C(=O)O)cc4)ccc2-3)cc1,79.4 µM (active),
CC(C)(CNC(=O)c1ccc(Cl)c(S(=O)(=O)N2CCc3ccccc3C2)c1)N1CCOCC1,inactive,
CCN(Cc1ccncc1)C(=O)[C@@H](CO)c1ccccc1,,-2.15% [at 12 µM] and -8.7% [at 19.4 µM]
COCCn1c(=O)c(-c2cc(F)cc(F)c2)nc2cnc(N3CCNCC3)nc21,inactive,
O=c1ccc2c(-c3ccccc3S(=O)(=O)O)c3ccc(O)c(O)c3oc-2c1O,0.708 µM (active),
O=C(/C=C/c1ccco1)NC(=S)Nc1ccccc1Br,50.1 µM (active),
CCOc1ccccc1/C=c1\sc2nc(-c3ccco3)nn2c1=O,89.1 µM (active),
CC(C)=CCC[C@]1(C)[C@@H](CC=C(C)C)C[C@@]2(CC=C(C)C)C(=O)[C@]1(C(=O)C(C)C)C(=O)C(CC=C(C)C)=C2O,,-7.28% [at 19.4 µM]
CS(=O)(=O)c1ccc2c(c1)SC1=NC(=O)/C(=C/c3ccco3)C(=N)N12,35.5 µM (active),
CCn1ccnc1C[C@@H]1COc2ccccc2O1,,-7.82% [at 19.4 µM]
COc1cccc(NC(=O)COC(=O)/C=C/c2ccco2)c1,79.4 µM (active),
Cc1ccc(Nc2nnc(-c3ccc(C)c(S(=O)(=O)N4CCCCC4)c3)c3ccccc23)cc1,inactive,
C/C=C/NNC(=O)Cc1ccc(OC)cc1,inactive,
NC(=O)C[n+]1cccc(C(N)=O)c1,inactive,
C/C=C/C=N/NC(=O)c1ccncc1,,-3.32% [at 19.4 µM]
Oc1c(C(c2ccccc2Cl)N2CCOCC2)sc2nc(-c3ccco3)nn12 (configuration not stated),inactive,
CCC(CCC(C)C1CCC2C3CC=C4CC(O)CC[C@@]4(C)C3CC[C@@]12C)C(C)C (some centres not stated),,8.1% [at 19.4 µM]
CC1(C)OC2CC3C4CCC5=CC(=O)CCC5(C)C4(F)C(O)CC3(C)[C@]2(C(=O)CCl)O1 (some centres not stated),inactive,
COc1ccccc1CNc1ncncc1-c1cccc(NS(C)(=O)=O)c1,inactive,
OCCC(O)CO (configuration not stated),inactive,
CCC(C)N(c1ccc(/C=C/c2ccnc3ccccc23)cc1)C(C)CC (configuration not stated),inactive,
Cc1noc(C)c1-c1nc(Nc2ccccc2)c2ccccc2n1,inactive,
CN(C)c1ccc(/C=C/c2c3ccccc3nc3ccccc23)cc1,inactive,
Cn1c(N)c(C(=O)COC(=O)c2ccccc2NCc2ccco2)c(=O)n(C)c1=O,inactive,
CN(C)[C@@H]1C(=O)C(C(N)=O)=C(O)[C@@]2(O)C(=O)C3=C(O)c4c(O)ccc(Cl)c4[C@@H](O)[C@H]3C[C@@H]12,89.1 µM (active),
COCCn1c(SCC(=O)N2CCCCCC2)nc2c(c1=O)SCC2,inactive,
